Data from PubChem BioAssay.
The source made the active and inactive calls.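 How the source made its calls, unless noted: active means compounds whose cell count with miR-34 switched on is under 0.7 times the count with it off; inactive means the rest.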

Assays:
[1] = test system: Aerobactin synthetase IucA (Klebsiella pneumoniae); assay: inhibition of K. pneumoniae IucA enzyme – biochemical, Tocris library, absorbance (AID 1345561; call rule not given here;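 further: 100% = enzyme without compound and 0% = no enzyme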); settings: purified IucA enzyme assay, absorbance (OD) read-out; stronger effect = lower value;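 tested at 8 µM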
[2] = viability loss with induced miR-34 in A549 – imaging, A549 dox-inducible miR-34, nuclei and caspase counts, primary screen (AID 1347080); settings: A549 miR-34 inducible, Hoechst nuclei count, 48 h
[3] = galactose survival enhancers in mitochondrial complex I cybrids – cell-based, galactose medium, ATP luminescence, primary screen (AID 1645843;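 active means z-score of at least 1.8 in each of two replicates, scored against plate mean and spread of sample wells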;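 further: positive z means more ATP and so rescue of galactose-driven cybrid death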); settings: complex I mutant cybrid cells, 72 h, stronger effect = higher value
[4] = stronger effect = lower value, cell number ratio, induced over uninduced
[5] = measured here: relative caspase fold change +Dox/-Dox
[6] = measured here: total cells with miR-34 induction, stronger effect = lower value
[7] = measured here: total cells without miR-34 induction

| Structure (SMILES) | remaining activity [1] | fold change [2, 4] | fold change [2, 5] | cell count [2, 6] | cell count [2, 7] | z-score [3] |
| --- | --- | --- | --- | --- | --- | --- |
| CCCCOC(=O)c1cc2c(cn1)[nH]c1ccccc12 | 96.6% (inactive) | 0.861 (inactive) | 0.7 | 7200 | 8360 | 1.05 (inactive) |
| CC(=O)N(O)[C@@H]1c2cc(C#N)ccc2OC(C)(C)[C@H]1O | 89.1% (inactive) | 0.882 (inactive) | 2.17 | 8800 | 9980 | 0.655 (inactive) |
| COCCNC(=O)COc1ccc(OCCNC[C@@H](O)COc2ccccc2)cc1 | 95.4% (inactive) | 0.88 (inactive) | 0.916 | 8400 | 9540 | 0.13 (inactive) |
| CC1=C(C(=O)OCCN(Cc2ccccc2)c2ccccc2)C(c2cccc([N+](=O)[O-])c2)C(P2(=O)OCC(C)(C)CO2)=C(C)N1 (configuration not stated) | 131% (inactive) | 0.992 (inactive) | 1.07 | 4790 | 4830 | -0.9 (inactive) |
| N[C@@H](CSS(=O)(=O)O)C(=O)O | 94.5% (inactive) | 0.893 (inactive) | 0.93 | 8240 | 9220 | -0.57 (inactive) |
| CN(Cc1ccccc1)C(=O)[C@H](Cc1ccc2ccccc2c1)NC(=O)[C@@H]1CCCN1C(=O)Nc1ccccc1[N+](=O)[O-] | 123% (inactive) | 0.972 (inactive) | 1.17 | 5700 | 5860 | 1.83 (active) |
| c1ccc2oc(C3=NCCN3)cc2c1 | 116% (inactive) | 0.904 (inactive) | 1.14 | 8470 | 9370 | 0.405 (inactive) |
| CCN(CC)CC1CCN(c2ncc3ncnc(Nc4ccc(F)c(Cl)c4)c3n2)CC1 | 124% (inactive) | 0.891 (inactive) | 1.55 | 1440 | 1620 | -0.675 (inactive) |
| COC(=O)[C@@H]1C2C[C@H]3c4[nH]c5ccccc5c4CCN3C[C@@H]2CC[C@@H]1O (some centres not stated) | 95.9% (inactive) | 0.91 (inactive) | 2.92 | 8430 | 9270 | 0.315 (inactive) |
| COC(=O)C(Cc1ccc(OCCn2c(=O)sc3cc(C(=O)c4ccccc4)ccc32)cc1)C(=O)OC | 104% (inactive) | 0.909 (inactive) | 1.26 | 8190 | 9020 | -0.89 (inactive) |
| OC(CN1CCNCC1)Cn1c2ccc(Br)cc2c2cc(Br)ccc21 (configuration not stated) | 103% (inactive) | 1.43 (inactive) | 0.602 | 284 | 198 | -0.705 (inactive) |
| Cc1cc(/C(=C\Nc2ccc(Cl)cc2)C(=O)Nc2ccc(Cl)cc2)on1 | 122% (inactive) | 0.913 (inactive) | 0.914 | 7920 | 8680 | 0.03 (inactive) |
